Assay outcomes: PubChem, National Center for Advancing Translational Sciences (NCATS)
DT40 TDP1 CPT: DT40-hTDP1 cell growth loss with CPT; hit rate 12% among 420,000; AID 686979; chicken DT40 Tdp1-/-;hTDP1 cells + 20 nM CPT, ATP luminescence, 48 h; Potency, µM (doses to about 46.2 µM), for the others: top-dose activity change, negative = growth inhibition, usual class: inhibitors; also: % is scaled to controls: 0 for no effect and ±100 for the full control effect; nearly all actives have a fitted effect of over 55% in size
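Chicken DT40 Tdp1-/- cells complemented with human TDP1, 400 cells/well, exposed to compounds plus 20 nM camptothecin for at least 48 h at 37 C; viability read as ATP content by CellTiter-Glo luminescence.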
DT40 TDP1 no CPT: qHTS for Inhibitors of human tyrosyl-DNA phosphodiesterase 1 (TDP1): qHTS in cells in absence of CPT; hit rate 15% among 420,000; Potency, µM (series often up to 46.2 µM), for inactives: at the highest dose activity change, negative = growth inhibition, usual class: inhibitors; AID 686978, 2013; DT40 Tdp1-/- hTDP1 cells, no CPT, ATP luminescence, 48 h; also: % is scaled to controls: 0 for no effect and ±100 for the full control effect; nearly all actives have a fitted effect of over 55% in size
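Luminescent ATP content (CellTiter-Glo) served as the growth readout. Knockout chicken DT40 cells expressing human TDP1 were exposed to compounds without camptothecin for a minimum 48 hr at 37 °C.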
TDP1 inh: TDP1 (human) enzyme inhibition; Q9NUW8; recombinant TDP1, AlphaScreen DNA substrate cleavage; Potency, µM (titrated, usually from 130 µM), for inactives: top-dose activity change, negative = inhibition, usual class: inhibitors; hit rate 0.28% among 350,000; also: % is scaled to controls: 0 for no effect and ±100 for the full control effect; nearly all actives have a fitted effect of over 40% in size
Target sequence (Q9NUW8 whole entry, looked up): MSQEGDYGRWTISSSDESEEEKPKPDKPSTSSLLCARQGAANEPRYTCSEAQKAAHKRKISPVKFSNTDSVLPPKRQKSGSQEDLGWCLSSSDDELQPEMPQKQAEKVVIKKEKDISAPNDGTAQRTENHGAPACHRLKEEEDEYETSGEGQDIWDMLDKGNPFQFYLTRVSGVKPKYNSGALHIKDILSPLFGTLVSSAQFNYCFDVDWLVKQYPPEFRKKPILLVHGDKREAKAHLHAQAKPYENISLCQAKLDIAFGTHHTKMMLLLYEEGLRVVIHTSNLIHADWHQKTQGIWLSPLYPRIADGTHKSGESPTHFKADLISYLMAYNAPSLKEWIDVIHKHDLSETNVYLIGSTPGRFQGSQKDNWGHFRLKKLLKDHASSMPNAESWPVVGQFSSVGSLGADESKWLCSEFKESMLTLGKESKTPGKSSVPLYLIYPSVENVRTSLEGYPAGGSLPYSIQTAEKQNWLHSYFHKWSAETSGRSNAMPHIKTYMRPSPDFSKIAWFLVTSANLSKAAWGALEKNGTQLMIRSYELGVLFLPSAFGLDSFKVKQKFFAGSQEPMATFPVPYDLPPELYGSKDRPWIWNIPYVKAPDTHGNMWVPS
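Recombinant human Tdp1 (E. coli-expressed, 1 nM final) preincubated with compounds 15 min at room temperature, then 5'-biotin/3'-phosphotyrosine-FITC DNA substrate (15 nM final) added for 5 min. AlphaScreen beads (10 ug/ml final) added 10 min; cleavage lowers signal.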
ClpP mod: qHTS Assay for Activators of ClpP; ATP-dependent Clp protease proteolytic subunit (Bacillus subtilis (strain 168)), P80244; purified B. subtilis ClpP, FRET peptide cleavage, 20 min; Potency, µM (top dose mostly 57.5 µM), for the others: top-dose activity change, negative = active; hit rate 1.9% among 340,000; AID 651965, 2013; active = well fitted falling curve with a large enough effect; inconclusive = small, poorly fitted or top-dose-only effect; inactive = no such curve, though single readings can be large or run the other way; also: the source files actives as falling curves though it sought activators and does not explain the sign; nearly all actives have a fitted effect of over 65% in size
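ClpP 10 microg/mL final, pH 8 Tris/KCl buffer with BSA, glycerol, Tween-20; compound pinned in; FRET-FV substrate; RT 20 min; Ex320/Em430; ΔFRET vs ADEP 5.8 microM, DMSO, no enzyme.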
Active calls of the source: *; [ ] = remark or other dose. Hits are enriched below; roughly 17% of the tested compounds scored in any of these assays. Unless noted, calls follow the shape of the dose curve; as a rule, active = well fitted curve in the direction sought with a large enough effect; inconclusive = small, poorly fitted or top-dose-only effect, or another doubt; inactive = no such curve, though single readings can be large; an effect the other way counts as inactive or inconclusive. Potency is read from the fitted curve at half-maximal effect.

`CC(O)(COc1ccccc1)c1ccc2c(c1)CN(Cc1cccnc1)CCO2` (centres undefined) gave DT40 TDP1 CPT 20.1%[9.04 µM] and DT40 TDP1 no CPT -14.1%.
CCOc1ccc(CCNC(=O)c2ccc(-n3c(C)cc4c3CCC(C)C4)cc2)cc1OCC (centres undefined) was read as DT40 TDP1 CPT 14.6µM*, DT40 TDP1 no CPT 14.6µM*, TDP1 inh 5.0% and ClpP mod -6.4%.
Screening CCC1=Nc2cc(C(=O)NC3CCC(C)CC3)ccc2Sc2ccc(C)cc21 (centres undefined) returned DT40 TDP1 CPT 1.3µM*, DT40 TDP1 no CPT 0.651µM*, TDP1 inh 2.1%[12.3 µM] and ClpP mod 0.2%.
Cc1ccc(CS(=O)(=O)Cc2ccc(C(=O)NCCc3ccc(Cl)cc3)o2)cc1 was read as DT40 TDP1 CPT -17.1%, DT40 TDP1 no CPT -12.9%, TDP1 inh 5.2% and ClpP mod 3.0%.
Screening Cc1ccc(N2CC(NC(=O)C3CC3)CC2=O)cc1C (centres undefined) returned DT40 TDP1 CPT 22.9%, DT40 TDP1 no CPT -8.0%, TDP1 inh 5.2% and ClpP mod 0.2%.
CC(C)(C)c1ccc(NC(=O)CSc2n[nH]c(=O)n2C2CC2)cc1 was read as DT40 TDP1 CPT -26.7%, DT40 TDP1 no CPT inconclusive, TDP1 inh 0.0% and ClpP mod -1.7%.
`CCn1c(SCC(=O)N2CCN(c3ccccc3)CC2)nnc1-c1ccoc1C` gave DT40 TDP1 CPT -7.3%, DT40 TDP1 no CPT -9.5%, TDP1 inh 3.7% and ClpP mod 2.4%.
`Cc1ccc(CNC(=O)c2ccc(Cn3c(=O)c4ccccc4n(CC(=O)Nc4ccc(C)cc4)c3=O)cc2)cc1` gave DT40 TDP1 CPT -26.1%, DT40 TDP1 no CPT -23.0%, TDP1 inh 2.5% and ClpP mod -18.7%.
`CS(=O)(=O)N1CCC(C(=O)N2CCN(C(c3ccccc3)c3ccccc3)CC2)CC1` gave DT40 TDP1 CPT inconclusive, DT40 TDP1 no CPT inconclusive, TDP1 inh 2.7% and ClpP mod -4.5%.
Screening COC(=O)COc1cc(C)cc2oc(=O)c(CC(=O)OC)c(C)c12 returned DT40 TDP1 CPT 5.7%, DT40 TDP1 no CPT -2.7%, TDP1 inh 3.3% and ClpP mod 14.1µM*.
Screening COc1cccc(CNC(=O)c2cccc(N3CCCS3(=O)=O)c2)c1 returned DT40 TDP1 CPT -30.0%, DT40 TDP1 no CPT -23.0%, TDP1 inh 5.3% and ClpP mod -6.7%.
For CC(=O)c1ccc(N2CCN(C(=O)c3cccs3)C(C)C2)c(F)c1 (centres undefined) the results were DT40 TDP1 CPT inconclusive, DT40 TDP1 no CPT 20.6µM*, TDP1 inh 8.0% and ClpP mod -3.6%.
`COc1cc(C(=O)OCC(=O)N(C)c2ccccc2)cc(OC)c1OC` gave DT40 TDP1 CPT 2.4%, DT40 TDP1 no CPT -1.1% and ClpP mod 0.4%.
COCCNC(=O)C1CCCN(C(=O)C2(c3ccc(Cl)cc3)CCCC2)CC1 (centres undefined) was read as DT40 TDP1 CPT -23.1%, DT40 TDP1 no CPT inconclusive and ClpP mod -0.3%.
Screening CC(=O)c1ccc(NC(=S)NC(=O)/C=C/c2ccco2)cc1 returned DT40 TDP1 CPT -10.3%, DT40 TDP1 no CPT inconclusive and ClpP mod 0.3%.
`Oc1ccc(Nc2ccc3ccccc3c2)cc1` gave DT40 TDP1 CPT 18.4µM*, DT40 TDP1 no CPT 23.1µM* and ClpP mod -1.0%.
For CC(C)(C)C(=O)Nc1ccc(C(=O)NNC(=O)Cc2ccccc2)cc1 the results were DT40 TDP1 CPT 2.1%, DT40 TDP1 no CPT -8.6%, TDP1 inh 2.6% and ClpP mod -1.1%.
`CC(C)(C)NC(=O)C(CCc1ccccc1)n1c(=O)c(-c2cc3ccccc3[nH]2)nc2ccccc21` (centres undefined) gave DT40 TDP1 CPT 14.6µM*, DT40 TDP1 no CPT 13µM* and ClpP mod -21.0%.
O=C(Nc1ccc(Cl)c(Cl)c1)Nc1cc(C(=O)N2CCOCC2)ccc1N1CCCCC1 was read as DT40 TDP1 CPT inconclusive, DT40 TDP1 no CPT inconclusive and ClpP mod -1.2%.
Screening Cc1nn2c(=O)cc(COC(=O)COc3ccccc3C)nc2s1 returned DT40 TDP1 CPT -7.6%, DT40 TDP1 no CPT -0.8%, TDP1 inh 3.2% and ClpP mod -2.5%.
CC(C)COc1cccc(C(=O)Nc2cc(S(=O)(=O)N3CCOCC3)ccc2N2CCCC2)c1 was read as DT40 TDP1 CPT inconclusive, DT40 TDP1 no CPT 20.6µM* and ClpP mod -7.7%.
`O=C(CSCc1c(Cl)cccc1Cl)Nc1ccc2c(c1)OCO2` gave DT40 TDP1 CPT inconclusive, DT40 TDP1 no CPT 18.4µM*, TDP1 inh 1.0% and ClpP mod -2.2%.
For COc1ccc(CC(=O)Oc2ccccc2Cl)cc1S(=O)(=O)N1CCOCC1 the results were DT40 TDP1 CPT -6.9%, DT40 TDP1 no CPT -5.5% and TDP1 inh -4.9%.
Screening Cc1ccc(C)c(S(=O)(=O)N2CCN(Cc3ccc(O)c4ncccc34)CC2)c1 returned DT40 TDP1 CPT 5.8µM*, DT40 TDP1 no CPT 5.8µM* and TDP1 inh 8.0%.
CN(C)c1ccc(C=C2SC(=S)NC2=O)cc1 was read as DT40 TDP1 CPT 0.3% and DT40 TDP1 no CPT inconclusive.
`CC(=O)N1CCN(C(=O)c2cc(S(=O)(=O)N3CCN(c4ccccc4)CC3)ccc2Cl)CC1` gave DT40 TDP1 CPT inconclusive, DT40 TDP1 no CPT 10.3µM*, TDP1 inh 0.2% and ClpP mod 1.4%.
`COc1ncccc1C(=O)NC1CCCc2c1cnn2-c1cc(C)cc(C)c1` (centres undefined) gave DT40 TDP1 CPT inconclusive, DT40 TDP1 no CPT -14.9%, TDP1 inh 2.7% and ClpP mod -1.2%.
`COc1ccc(NS(=O)(=O)c2ccc(C(=O)N3CCCCCC3)cc2)cc1` gave DT40 TDP1 CPT 10.3µM*, DT40 TDP1 no CPT 8.2µM* and TDP1 inh 0.4%.
COc1ccc(CCNC(=O)c2cc(=O)c3ccc(C)cc3o2)cc1OC was read as DT40 TDP1 CPT inconclusive, DT40 TDP1 no CPT 20.6µM*, TDP1 inh 0.0% and ClpP mod 0.0%.
Screening c1ccc(-c2csc3ncnc(NCCCN4CCOCC4)c23)cc1 returned DT40 TDP1 CPT 11.6µM*, DT40 TDP1 no CPT 13µM*, TDP1 inh -2.2% and ClpP mod -4.1%.
Cn1c(N)c(C(=O)COC(=O)CCc2ccccc2)c(=O)n(C)c1=O was read as DT40 TDP1 CPT 0.0%, DT40 TDP1 no CPT -23.5% and TDP1 inh 0.6%.
For CC1(C)CC(NC2C3CC4CC(C3)CC2C4)CC(C)(C)N1 (centres undefined) the results were DT40 TDP1 CPT 18.4µM*, DT40 TDP1 no CPT 14.6µM* and TDP1 inh 2.7%.
